Shown are actives, neighbours in structure and some others; about 22% of the full set was active somewhere.
Cycloheximide cs – Cycloheximide Counterscreen for Small Molecule Inhibitors of Shiga Toxin; max response, %; 12% of 300,000 active; cell reporter, cycloheximide protein synthesis inhibition counterscreen; in the data active means max response mostly above about 13%, no sharp cut-off; inactive means mostly below about 14%; further: read at 38.3 µM for the half of the compounds with a filed dose
Pf growth 48h – Primary qHTS for delayed death inhibitors of the malarial parasite plastid, 48 hour incubation | P. falciparum luciferase growth in erythrocytes, 48 h | Potency, µM (doses to about 28.7 µM), hits mostly inhibitors | 5.9% of 310,000 active | AID 504832, 2011
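Cell-based growth assay: transgenic P. falciparum expressing firefly luciferase, cultured in red cells within RPMI 1640 containing 0.5% w/v Albumax, 24 mM bicarbonate and gentamycin. A drop in luciferase activity indicates inhibition.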
Pf growth 96h – Primary qHTS for delayed death inhibitors of the malarial parasite plastid, 96 hour incubation; P. falciparum luciferase reporter growth, 96 h; Potency, µM (highest dose often 28.7 µM), most hits filed as inhibitors; 6.9% of 320,000 active; AID 504834, 2011
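Cell-based qHTS: luciferase-tagged P. falciparum in erythrocytes (2% hematocrit, 0.05% parasitemia final) incubated with compounds for 96 hours, 37 C, 5% CO2; luciferase detection reagent then added and luminescence measured.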
Shiga toxin inh – A qHTS for Small Molecule Inhibitors of Shiga Toxin. Vero cells, Shiga toxin protein synthesis inhibition reporter. inhibition, % at 38.7 µM. AID 2315, 2010. 9.2% of 290,000 active; in the data active means inhibition mostly above about 28%, no sharp cut-off; inactive means mostly below about 43%
LmPK inh – qHTS Assay for Inhibitors of Leishmania Mexicana Pyruvate Kinase (LmPK); AID 1721, 2009; Q27686; purified LmPK, Kinase-Glo ATP luminescence, 1 h; Potency, µM (series often up to 57.5 µM), actives largely listed as inhibitors; 0.37% of 290,000 active
Target sequence (Q27686 whole entry, looked up): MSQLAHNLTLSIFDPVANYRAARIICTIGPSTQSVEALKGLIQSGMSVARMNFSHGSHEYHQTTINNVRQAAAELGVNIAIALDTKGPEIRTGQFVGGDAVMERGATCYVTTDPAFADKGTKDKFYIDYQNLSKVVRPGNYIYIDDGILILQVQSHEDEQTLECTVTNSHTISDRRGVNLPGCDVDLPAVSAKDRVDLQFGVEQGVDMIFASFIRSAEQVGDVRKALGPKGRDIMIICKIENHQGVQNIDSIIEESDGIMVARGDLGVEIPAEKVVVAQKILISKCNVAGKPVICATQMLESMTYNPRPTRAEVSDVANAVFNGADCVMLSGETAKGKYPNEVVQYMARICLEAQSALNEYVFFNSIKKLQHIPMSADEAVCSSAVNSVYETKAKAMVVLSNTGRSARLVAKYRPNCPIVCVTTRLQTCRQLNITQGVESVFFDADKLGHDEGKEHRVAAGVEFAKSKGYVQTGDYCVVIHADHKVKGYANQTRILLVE
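In 50 mM imidazole pH 7.2 with 7 mM MgCl2, LmPK (0.1 nM) turned over PEP (0.5 mM) and ADP (0.1 mM) for 1 h at room temperature. Luciferase read-out of ATP.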
Numbers stand for hits; 0 = inactive; ? = inconclusive; - = no result given. Unless noted, the call rests on the fitted dose curve; in most records, active means well fitted inhibition curve with a large enough effect; inconclusive means small, poorly fitted or top-dose-only effect, or another doubt; inactive means no such curve, though single readings can be large or run the other way.

SMILES	Cycloheximide cs	Pf growth 48h	Pf growth 96h	Shiga toxin inh	LmPK inh
C[C@@]12C(=O)N(c3cccc(F)c3)C(=O)N1[C@H](c1ccc(F)cc1)[C@@H]1C(=O)N(C3CCCCC3)C(=O)[C@@H]12	0	?	0	0	0
COc1ccccc1OCC(=O)N/N=C1/C=C(C)CC1	0	0	?	0	0
COc1ccc(C)cc1S(=O)(=O)n1cnc2ccccc21	0	0	0	0	0
CCOc1ccc(C2=Nn3c(nnc3-c3ccc(OC)cc3)SC2)cc1	0	15µM	?	0	0
C[n+]1c2ccccc2nc2ccc(NCCO)cc21	12.5	0.117µM	0.131µM	0	0
O=C(OCC(=O)N1CCCCCC1)c1cccc(Cl)c1	-	0	0	-	-
Cc1[nH]c2ccccc2c1/C=N/Nc1nc(Nc2ccc(F)cc2)nc(N2CCOCC2)n1	0	4.15µM	2.62µM	0	0
O=C(NCCc1cccs1)c1ccc(Cl)cc1	20.3	0	0	34.8	0
O=C(Nc1nnc(-c2ccccc2)o1)Nc1ccc(F)cc1F	0	0	0	0	0
CC(C)OC(=O)c1ccc(NC(=O)c2cncc(Br)c2)cc1	20	0	0	0	0
CC(=O)Nc1ccc(SCC(=O)O)cc1	0	0	0	0	0
COc1cc(CNCc2ccccc2)cc(Cl)c1OC	0	0	0	0	0
COc1ccc(NC(=O)CCCNC(=O)c2ccc(Cl)cc2)c(OC)c1	0	0	0	0	0
CCOC(=O)C1=C(c2ccccc2)NC(N)=NC1c1ccc(OCc2ccc(C(=O)OC)cc2)cc1 (stereo not drawn)	0	4.7µM	7.4µM	0	0
CC(C)n1nc(C(=O)Nc2nc3ccccc3[nH]2)c2ccccc2c1=O	0	0	?	0	0
CCC(=O)NC(c1cccs1)c1ccc2cccnc2c1O (stereo not drawn)	0	2.3µM	?	0	0
COc1cccc(/C=C/c2nc(S(=O)(=O)c3ccccc3)c(N(C)C)o2)c1	0	10µM	?	0	0
COc1ccccc1N(CC(O)CN1CCC(C)CC1)S(=O)(=O)c1ccccc1 (stereo not drawn)	0	0	?	0	0
Clc1ccc(C2=Nc3cc(Cl)ccc3OC2)cc1	27	0	0	60	0
CCOC(=O)C1=C(CSc2nc(CC)c(C)cc2C#N)OC(N)=C(C#N)C1c1ccccc1 (stereo not drawn)	0	-	0	0	0
CC(C)(C)c1ccc(NC(=O)COc2ccc(-n3ccnc3)cc2)cc1	36	?	-	49	0
CC1=C(C(=O)OC2CCCCC2)C(c2ccc(O)cc2)NC(=O)N1 (stereo not drawn)	0	0	0	0	0
CCN(Cc1ccncc1)C(=O)c1cc(COc2c(F)cccc2F)on1	0	0	10µM	0	0
CCCOc1ccc(/C=C/c2c([N+](=O)[O-])c(=O)n(C)c(=O)n2C)cc1	0	0	0	0	0
O=C1NCC2=C1C(c1ccc(Br)cc1)Nc1ccccc1N2 (stereo not drawn)	22	0	0	77	0
SMILES	Cycloheximide cs	Pf growth 48h	Pf growth 96h	Shiga toxin inh	LmPK inh
O=C(Nc1ccc(C(=O)N2CCCC2)cc1)c1ccccc1Br	11	0	0	0	0
Cc1cc(C)n2c(SCC(=O)N(C)C3CCCCC3)nnc2n1	0	0	?	0	0
CC(C)C1N(C(=O)N2CCOCC2)CCN1S(=O)(=O)c1ccccc1 (stereo not drawn)	0	0	0	0	0
CCOC(=O)c1cn2nc(Oc3ccc(NC(C)=O)cc3)ccc2n1	25	0	0	59	0
Cc1ccc(/C=C/C(=O)Nc2sc3c(c2C#N)CCCC3)o1	0	0	0	0	0
O=C(O)CCC(=O)Nc1sc2c(c1C(=O)NC1CCCC1)CCCC2	0	0	0	0	0
CCc1ccc(CN(C)C(=O)CCc2nnc(CCc3ccccc3OC)o2)nc1	0	0	0	0	0
CCCC(=O)N1CCCC(c2nc(-c3cccs3)no2)C1 (stereo not drawn)	21	0	-	86	0
Cc1ccc(N/N=C(\C#N)C(=O)c2ccsc2)cc1	21	?	0	0	0
CC(Sc1nnc(COc2ccc(Cl)cc2)o1)C(=O)Nc1ccc(N2CCOCC2)cc1 (stereo not drawn)	-	0	0	-	-
O=C(Nc1ccc2c(c1)OCCO2)C1CCCN(S(=O)(=O)c2cccc3nsnc23)C1 (stereo not drawn)	24	-	0	0	0
O=c1cc(-c2ccc(F)cc2F)[nH]c2ccc(F)cc12	0	-	-	0	-
CCN(CC)S(=O)(=O)c1ccc(C(=O)N2CCN(C(=O)c3ccco3)CC2)cc1	-	0	0	-	-
C/C(=N\NC(=S)Nc1cccc(C)c1)c1cccc(N)c1	0	?	0	0	0
CCc1ccc(C2CC(c3ccccc3C)n3nc(N)nc3N2)cc1 (stereo not drawn)	0	0	15µM	0	0
COC(=O)CC1C(=O)NCCN1C(=O)CSc1nnc(Nc2ccc(OC)cc2)s1 (stereo not drawn)	0	?	-	0	0
Cc1ccccc1NC(=O)C(=O)Nc1ccccc1C	23	0	0	49	0
CCCC(=O)N1CCN(c2ccc(NC(=O)c3cc4ccccc4o3)cc2)CC1	0	?	0	0	0
ClCCNc1nc2ccc(Cl)cc2[nH]1	19	0	0	0	0
COc1ccc(-c2nc3c(n2O)CCC/C3=N\O)cc1	27.3	0	0	0	0
COC1CCN(C(=O)C2CCC(=O)N(CCc3cccc(F)c3)C2)CC1 (stereo not drawn)	28.3	0	0	0	0
CCn1c(=O)c(C(=O)CN2CCCc3ccccc32)c(N)n(Cc2ccccc2)c1=O	0	9.28µM	11.7µM	0	0
Cc1ccccc1NC(=S)NC1CCN(Cc2ccccc2)CC1	0	0	0	0	0
O=[N+]([O-])c1ccc(N=Nc2ccc(O)cc2O)cc1	0	-	0.329µM	0	0
COc1cc(NC(=O)CCc2nnc3ccc(N4CCOCC4)nn23)cc(OC)c1OC	0	?	0	0	0
Oc1ccccc1Nc1ccccn1	0	?	?	0	0
CCc1ccccc1-n1c(-c2ccncc2)n[nH]c1=S	0	?	-	0	12.6µM
OC1CCCN(Cc2ccc3c(c2)Cc2ccccc2-3)C1 (stereo not drawn)	16	0	0	0	0
CCCCn1c(N)c(N(CCOC)C(=O)c2cc(-c3ccc(OC)c(OC)c3)nc3ccccc23)c(=O)[nH]c1=O	-	?	0	-	-
